{"source": "PubChem BioAssay (EPA / NIEHS)", "note": "Several values for one entry are separate records, joined by “and”; a condition that tells them apart may be missing. Identical values can stand only once. Records with an inconclusive call do not appear. Some structures have more than one record in an assay (separate samples or runs), and their calls can disagree. Activity calls are given as the source filed them. How the source made its calls: active means hit-call score of the fitted dose curve at least 0.9, where 1 is the maximum; inconclusive means response in the unintended direction; inactive means score below 0.9.", "data": [{"biological_target": "human Peripheral-type Benzodiazepine Receptor (PBR), TSPO (gene 706) (UniProt P30536)", "sequence (P30536 whole entry, looked up)": "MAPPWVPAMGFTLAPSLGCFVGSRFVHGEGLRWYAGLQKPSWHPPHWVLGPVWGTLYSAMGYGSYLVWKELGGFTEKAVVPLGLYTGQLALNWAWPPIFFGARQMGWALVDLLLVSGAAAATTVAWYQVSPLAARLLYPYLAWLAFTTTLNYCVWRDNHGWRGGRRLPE", "assay": "NVS_MP_hPBR: NovaScreen (NVS) Membrane Protein Assay for human Peripheral-type Benzodiazepine Receptor (PBR) (AID 2283331)", "experimental": "NVS_MP_hPBR is a biochemical, single-readout assay that uses extracted gene-proteins from Human colonic cell membranes in a tissue-based cell-free assay. Measurements were taken 1 hour after chemical dosing in a 48-well plate.NVS_MP_hPBR is one of one assay component(s) measured or calculated from the NVS_MP_hPBR assay. It is designed to make measurements of radioligand binding, a form of binding reporter, as detected with scintillation counting signals by Filter-based radiodetection technology.Data from the assay component NVS_MP_hPBR was analyzed into 1 assay endpoint. This assay endpoint, NVS_MP_hPBR, was analyzed in the positive analysis fitting direction relative to DMSO as the negative control and baseline of activity. Using a type of binding reporter, loss-of-signal activity can be used to understand changes in the binding as they relate to the gene TSPO. Furthermore, this assay endpoint can be referred to as a primary readout, because the performed assay has only produced 1 assay endpoint. To generalize the intended target to other relatable targets, this assay endpoint is annotated to the transporter intended target family, where the subfamily is cholesterol transporter.\nBinding assays used specific radioligands (tritiated, iodinated) with non-radioactive competitive displacement ligands in agonist or antagonist protocols (as indicated) and various reference compounds and inhibitors to titrate specific binding to receptors and transporters. Most enzyme assays (CYPs, kinases, phosphatases, proteases, HDACs) used recombinant protein and specific substrates (fluorescence mostly, some colorimetric and radioactive) and inhibitors, followed by a biochemical separation of substrate and product. All assays for the biochemical HTS were initially run in duplicate at a single concentration (10 uM for CYP450 assays and 25 uM for all others). […] Each assay was run with positive and negative controls, and concurrent controls on every plate. The follow-up (secondary) screen tested active chemical-pairs in concentration series, as well as a few additional assays not tested in the primary screen, some selected negative inactives, and several cases re-run in the concentration series for confirmatory purposes.", "values": [{"smiles": "CC1(C)[C@H](C(=O)O[C@H](C#N)c2cccc(Oc3ccccc3)c2)[C@@H]1C=C(Br)Br", "outcome": "inactive", "AC50": "10.1 µM (active)"}, {"smiles": "CC(C)CCCCCCCOP(=O)(Oc1ccccc1)Oc1ccccc1", "AC50": "6.03 µM (active)"}, {"smiles": "CC(C)(C)C(O)C(Oc1ccc(-c2ccccc2)cc1)n1cncn1", "note": "(stereo not given)", "outcome": "inactive"}, {"smiles": "CCCCCCCCCCCCCCCC[N+](C)(C)C", "AC50": "12.3 µM (active)"}, {"smiles": "CCOP(=O)(OCC)Oc1ccc([N+](=O)[O-])cc1", "outcome": "inactive"}, {"smiles": "Oc1ccc(Cl)cc1", "AC50": "12.3 µM (active)"}, {"smiles": "COC(C)(C)CCC[C@H](C)C/C=C/C(C)=C/C(=O)OC(C)C", "AC50": "25 µM (active)"}, {"smiles": "O=S(=O)(c1ccccc1)c1ccccc1", "AC50": "10.1 µM (active)"}, {"smiles": "CC(C)COP(=O)(OCC(C)C)OCC(C)C", "AC50": "25 µM (active)"}, {"smiles": "Cc1ccc(OP(=O)(Oc2ccc(C)cc2)Oc2ccc(C)cc2)cc1", "note": "(tested in a mixture with another compound)", "AC50": "1.12 µM (active) and 1.76 µM (active)"}, {"smiles": "CCc1cc(C)cc(CC)c1-c1c(OC(=O)C(C)(C)C)n2n(c1=O)CCOCC2", "outcome": "inactive"}, {"smiles": "O=C1C(Cl)=C(Cl)C(=O)C(Cl)=C1Cl", "AC50": "34.4 µM (active)"}, {"smiles": "COC(=O)COc1ccc(Cl)cc1Cl", "AC50": "14.9 µM (active)"}, {"smiles": "CCc1cccc(C)c1N(C(=O)CCl)[C@@H](C)COC", "AC50": "2.89 µM (active)"}]}]}
